# From PubChem BioAssay (NCI)
# Several values for one entry are separate records, joined by “and”; a condition that tells them apart may be missing. Equal values may be shown once. This is part of a sample that, as a whole, favours compounds with a hit. Of some 83,000 tested, about 20% had one in any assay.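 Step 1: grow cells in 96-well plates. Step 2: add test compound at a single concentration. Step 3: incubate 48 h. Step 4: record percent growth.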 Activity calls are given as the source filed them. How the source made its calls: active means growth percent below 10; inactive means the rest.
# Assays:
# Test in all cases: NCI-60 one-dose screen, 48 h (100 = growth as untreated, 0 = no growth, -100 = all killed)
# Conditions in all cases: 10 µM unless noted
# NCI-H23 lung = system: NCI-H23 lung
# NCI-H226 lung = system: NCI-H226 lung
# NCI-H322M lung = system: NCI-H322M lung
# HOP-62 NSCLC = system: HOP-62 NSCLC
# NCI-H460 lung = system: NCI-H460 lung
# HOP-92 NSCLC = system: HOP-92 NSCLC
# NCI-H522 lung = system: NCI-H522 lung
# A549/ATCC NSCLC = system: A549/ATCC NSCLC
# 786-0 renal = system: 786-0 renal
# COLO 205 colon = system: COLO 205 colon
# DU-145 prostate = system: DU-145 prostate
# K-562 leukemia = system: K-562 leukemia
# MALME-3M melanoma = system: MALME-3M melanoma
# MDA-MB-231 breast = system: MDA-MB-231 breast
# RXF 393 renal = system: RXF 393 renal
# SF-268 CNS = system: SF-268 CNS
# SF-295 CNS = system: SF-295 CNS
# SF-539 CNS = system: SF-539 CNS
# UACC-257 melanoma = system: UACC-257 melanoma
# M14 melanoma = system: M14 melanoma
SMILES,growth (NCI-H23 lung),growth (NCI-H226 lung),growth (NCI-H322M lung),growth (HOP-62 NSCLC),growth (NCI-H460 lung),growth (HOP-92 NSCLC),growth (NCI-H522 lung),growth (A549/ATCC NSCLC),growth (786-0 renal),growth (COLO 205 colon),growth (DU-145 prostate),growth (K-562 leukemia),growth (MALME-3M melanoma),growth (MDA-MB-231 breast),growth (RXF 393 renal),growth (SF-268 CNS),growth (SF-295 CNS),growth (SF-539 CNS),growth (UACC-257 melanoma),growth (M14 melanoma)
CC(C)N=c1cc2n(-c3ccc(Cl)cc3)c3ccccc3nc-2cc1Nc1ccc(Cl)cc1,-15.1% (active) and -62% (active) and -35.6% (active),35.8% (inactive) and 20.1% (inactive) and -21.7% (active),26.9% (inactive) and -13.2% (active) and -0.542% (active),55.8% (inactive) and 73.1% (inactive) and 42.9% (inactive),13.1% (inactive) and 13.2% (inactive) and -4.66% (active),-2.5% (active) and -0.497% (active),9.58% (active) and -31.8% (active),20.2% (inactive) and 43.3% (inactive) and 16.1% (inactive),24.7% (inactive) and 9.68% (active) and -18.8% (active),-7.57% (active) and -28.7% (active),51.4% (inactive) and 15.5% (inactive),14.5% (inactive) and -17.3% (active),5.85% (active) and -83.1% (active) and -46% (active),-0.451% (active) and 26% (inactive) and 10.6% (inactive),8.99% (active) and -11.2% (active) and 12.3% (inactive),45.5% (inactive) and 35.7% (inactive) and 31.2% (inactive),9.83% (active) and 19.6% (inactive) and -10.5% (active),72.8% (inactive) and 73.3% (inactive) and 59.1% (inactive),28.3% (inactive) and 29.6% (inactive) and 7.9% (active),-8.29% (active) and -34.4% (active) and -56.7% (active)
O=C1c2ccccc2C(=O)c2c(NCCNCCO)ccc(NCCNCCO)c21,-70.8% (active) and 25.8% (inactive) and 29.5% (inactive),-56.8% (active) and -20.6% (active) and -27.1% (active),7.84% (active) and 19.3% (inactive) and -5.07% (active),-20.4% (active) and 3.59% (active) and 9.04% (active),1.72% (active) and 5.39% (active) and 5.06% (active),-7.34% (active) and -5.98% (active),-86.2% (active) and -57.7% (active) and -56.1% (active),14.3% (inactive) and 1.64% (active),0.75% (active) and 23.8% (inactive) and 25.2% (inactive),-51.3% (active) and 20.9% (inactive) and 30.2% (inactive),-41.7% (active) and 24.3% (inactive) and 14% (inactive),135% (inactive) and 24.8% (inactive) and 7.96% (active),-15.3% (active) and 45.8% (inactive) and 46.7% (inactive),-6.87% (active) and 11.3% (inactive) and 12.1% (inactive),0.645% (active),-16.6% (active) and 4.52% (active) and -6.95% (active),-21.5% (active) and 7.17% (active),-17% (active) and 29.6% (inactive) and 19.9% (inactive),72.2% (inactive) and 89.1% (inactive) and 82.5% (inactive),10.7% (inactive) and 47.4% (inactive) and 33.9% (inactive)
COc1cc2c(c(OC)c1OC)-c1ccc(OC)c(=O)cc1[C@@H](NC(C)=O)CC2,24.4% (inactive) and 29.4% (inactive) and 12.6% (inactive),33.9% (inactive) and 13.1% (inactive) and 31% (inactive),47.7% (inactive) and 32.9% (inactive) and 36.1% (inactive),31.2% (inactive) and 24.6% (inactive) and 20% (inactive),4.46% (active) and 1.09% (active) and 2.92% (active),57.9% (inactive) and 14% (inactive) and 2.37% (active),15.4% (inactive) and -6.78% (active) and -64.2% (active),12.3% (inactive) and 44.9% (inactive),17.5% (inactive) and 9.25% (active) and 15.4% (inactive),-36.4% (active) and 3.13% (active) and -47.6% (active),-26.3% (active) and 0.564% (active) and -28.6% (active),9.04% (active) and 10.4% (inactive) and -25.7% (active),45.1% (inactive) and 43.1% (inactive) and 39% (inactive),16.3% (inactive) and -21.5% (active) and -9.65% (active),34% (inactive) and 33.7% (inactive) and 15.3% (inactive),33.5% (inactive) and 27.5% (inactive) and 35.1% (inactive),2.25% (active) and 12.5% (inactive) and 7.89% (active),-9.65% (active) and -24.7% (active) and -10.6% (active),76.9% (inactive) and 66.3% (inactive) and 24.9% (inactive),2.32% (active) and -7.49% (active) and 1.7% (active)
O=[N+]([O-])c1ccc(-n2[nH]nnc2=S)cc1,98.5% (inactive),107% (inactive),92.8% (inactive),102% (inactive),110% (inactive),102% (inactive),91.3% (inactive),102% (inactive),106% (inactive),100% (inactive),112% (inactive),102% (inactive),89.2% (inactive),93.6% (inactive),166% (inactive),98.3% (inactive),95.2% (inactive),104% (inactive),113% (inactive),109% (inactive)
O=C(Oc1cccc(OC(=O)c2ccccc2)c1)c1ccccc1,94.6% (inactive) and 106% (inactive),102% (inactive) and 100% (inactive),101% (inactive) and 97.8% (inactive),90.5% (inactive) and 90% (inactive),107% (inactive) and 94.2% (inactive),73.7% (inactive) and 88.5% (inactive),108% (inactive),57.7% (inactive) and 98.9% (inactive),90% (inactive) and 95.8% (inactive),101% (inactive) and 104% (inactive),111% (inactive) and 105% (inactive),79.3% (inactive) and 88.5% (inactive),119% (inactive) and 110% (inactive),96.2% (inactive) and 107% (inactive),121% (inactive),92% (inactive) and 94.7% (inactive),103% (inactive) and 99% (inactive),96.8% (inactive) and 96.1% (inactive),111% (inactive),116% (inactive) and 99.4% (inactive)
O=C(N/N=C/c1cccc2ccccc12)C1CC1,104% (inactive) and 89.3% (inactive),104% (inactive) and 92.2% (inactive),98.1% (inactive) and 101% (inactive),104% (inactive) and 116% (inactive),113% (inactive) and 104% (inactive),97.8% (inactive) and 95.1% (inactive),98.8% (inactive) and 103% (inactive),100% (inactive) and 89.2% (inactive),99.9% (inactive) and 99% (inactive),112% (inactive) and 117% (inactive),128% (inactive) and 120% (inactive),92.3% (inactive) and 114% (inactive),110% (inactive),95.4% (inactive) and 91.3% (inactive),111% (inactive) and 110% (inactive),115% (inactive) and 104% (inactive),118% (inactive) and 92.9% (inactive),111% (inactive) and 102% (inactive),103% (inactive) and 100% (inactive),110% (inactive) and 108% (inactive)
Nc1cc2c(cc1N)-c1ccccc1C2,93.1% (inactive) and 88.3% (inactive),84.3% (inactive) and 88.4% (inactive),85.4% (inactive) and 95% (inactive),96.6% (inactive) and 104% (inactive),103% (inactive) and 101% (inactive),84.3% (inactive),15.9% (inactive) and 52.2% (inactive),90.9% (inactive) and 90.4% (inactive),89.3% (inactive) and 99.6% (inactive),94.8% (inactive) and 93.1% (inactive),104% (inactive) and 106% (inactive),79.4% (inactive) and 87% (inactive),76.5% (inactive) and 103% (inactive),64.7% (inactive) and 97% (inactive),88.2% (inactive) and 96.4% (inactive),86.8% (inactive) and 92.6% (inactive),156% (inactive) and 98.8% (inactive),74.9% (inactive) and 92.5% (inactive),101% (inactive) and 98.1% (inactive),97.1% (inactive) and 109% (inactive)
Nc1ccc(N=Nc2ccc(S(=O)(=O)O)cc2)cc1S(=O)(=O)O,95.6% (inactive) and 99.8% (inactive),110% (inactive) and 99.8% (inactive),104% (inactive) and 110% (inactive),118% (inactive) and 101% (inactive),103% (inactive) and 96.2% (inactive),90.9% (inactive) and 72% (inactive),91% (inactive) and 96.3% (inactive),95.1% (inactive) and 103% (inactive),104% (inactive) and 106% (inactive),125% (inactive) and 119% (inactive),112% (inactive) and 104% (inactive),105% (inactive),117% (inactive) and 112% (inactive),88.2% (inactive) and 104% (inactive),99.9% (inactive) and 61.2% (inactive),95.2% (inactive) and 103% (inactive),121% (inactive) and 87.8% (inactive),102% (inactive) and 100% (inactive),150% (inactive),93.8% (inactive) and 117% (inactive)
